Hit rate of the full screen: of about 310,000 compounds, about 14,000 (4.5%) showed an effect of 50% or more. The effect is printed as a negative number. Only a selection was taken, and strong results are over-represented in it overall.
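Note: peak tail current of the secondary pulse compared with the same well before compound.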

human ether-à-go-go-related gene (hERG) potassium channel, sequence (Q12809 whole entry, looked up): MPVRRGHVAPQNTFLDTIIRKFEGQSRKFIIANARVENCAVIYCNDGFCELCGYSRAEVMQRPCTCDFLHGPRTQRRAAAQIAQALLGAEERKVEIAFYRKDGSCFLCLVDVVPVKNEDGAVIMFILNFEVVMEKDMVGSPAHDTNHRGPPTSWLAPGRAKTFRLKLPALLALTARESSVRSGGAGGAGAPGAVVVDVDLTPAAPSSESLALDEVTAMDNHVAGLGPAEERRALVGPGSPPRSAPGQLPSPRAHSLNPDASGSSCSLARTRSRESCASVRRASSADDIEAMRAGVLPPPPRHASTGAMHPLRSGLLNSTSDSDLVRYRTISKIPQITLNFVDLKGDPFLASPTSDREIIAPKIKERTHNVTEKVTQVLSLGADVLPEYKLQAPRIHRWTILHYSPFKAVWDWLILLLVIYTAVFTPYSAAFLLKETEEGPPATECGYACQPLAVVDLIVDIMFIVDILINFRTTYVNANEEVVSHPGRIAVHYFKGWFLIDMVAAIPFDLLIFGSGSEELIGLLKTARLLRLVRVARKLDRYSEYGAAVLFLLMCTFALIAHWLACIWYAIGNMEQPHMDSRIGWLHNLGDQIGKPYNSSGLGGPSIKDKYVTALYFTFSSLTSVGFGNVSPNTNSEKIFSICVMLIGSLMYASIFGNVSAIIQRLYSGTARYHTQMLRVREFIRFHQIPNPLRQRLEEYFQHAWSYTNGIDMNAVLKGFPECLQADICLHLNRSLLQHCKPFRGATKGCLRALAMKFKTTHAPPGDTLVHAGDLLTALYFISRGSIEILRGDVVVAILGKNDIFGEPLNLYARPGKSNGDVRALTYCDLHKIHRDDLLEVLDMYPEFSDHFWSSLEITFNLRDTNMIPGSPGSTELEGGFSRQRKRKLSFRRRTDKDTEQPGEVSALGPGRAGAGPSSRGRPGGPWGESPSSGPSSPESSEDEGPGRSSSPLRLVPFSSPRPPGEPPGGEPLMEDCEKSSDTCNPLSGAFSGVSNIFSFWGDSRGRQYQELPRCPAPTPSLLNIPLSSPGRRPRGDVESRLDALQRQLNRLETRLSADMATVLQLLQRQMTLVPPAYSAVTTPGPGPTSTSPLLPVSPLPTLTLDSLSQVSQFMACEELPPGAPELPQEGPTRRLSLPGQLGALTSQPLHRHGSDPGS

The assay concerns the target human ether-à-go-go-related gene (hERG) potassium channel (human, UniProt Q12809). The experiment in a line: primary screen, population patch clamp on CHO cells stably expressing hERG; higher = less effect of the substance.
With `Cc1sc(NC(=O)c2ccccc2F)c(CN2CCCCC2C)c1C` (stereo not drawn), the “hERG current change (%, negative = inhibition) at 10uM” value was -7.58%.
On to `O=C(N/N=C/c1cc([N+](=O)[O-])ccc1O)c1cc(-c2ccccc2)nc2ccccc12`, for which the “hERG current change (%, negative = inhibition) at 10uM” value is on record as 12.3%.
`CN(C)CCNC(=O)/C(=C/c1ccc(-c2ccc(Cl)cc2Cl)o1)NC(=O)c1ccccc1`: the “hERG current change (%, negative = inhibition) at 10uM” value was -55.1%.
In the case of `Cc1cccc(/C=N/NC(=O)CN2CCCCCCC2)c1` it was -45.9%; in that of `Cc1cccc(-c2nnc(SCC3CNC(=O)O3)n2-c2ccc(Cl)cc2)c1` (stereo not drawn), -40.3%.
On to `CCCCc1ccc(-c2nc(-c3ccncc3)no2)cc1`, for which the “hERG current change (%, negative = inhibition) at 10uM” value was 16%.
With `Cc1ccc([N+](=O)[O-])cc1S(=O)(=O)N1CCCC1` the figure was 7.21%; with `CC(CCc1ccccc1)NC(=O)CN1CCN(c2ccccc2)CC1` (stereo not drawn), -55.8%; with `CCN(CC)C(=O)CSc1nc2ccccc2c(=O)n1CC`, -1.18%.
With `Cc1cc(C#N)c(C)n1-c1cc(S(=O)(=O)N2CCOCC2)ccc1N1CCCC1` the figure was -14.3%.
In the case of `COc1ccc2cc(CN(Cc3cccnc3)Cc3nnnn3Cc3ccccc3)c(=O)[nH]c2c1` it was -74.4%; in that of `Cc1ccc(-n2ncc3c2CC(C)(C)CC3NC(=O)CCn2cncn2)cc1` (stereo not drawn), -76.8%.
For `COCCNC(=O)c1cc2cc3ccc(OC)cc3nc2o1`, the “hERG current change (%, negative = inhibition) at 10uM” value is on record as 12.8%.
As to `Cc1ccc(S(=O)(=O)N2c3ccccc3OCC2c2ccccc2)cc1` (stereo not drawn), the “hERG current change (%, negative = inhibition) at 10uM” value was 23%.
In the case of `COc1ccc(C(=O)NCCN2CCCC2)cc1.Cl` it was 3.56%; in that of `CC(=O)c1ccc(OCC(O)CN2CCc3ccccc3C2)cc1.Cl` (stereo not drawn), -41.9%.
In the case of `O=C1CC2(CCN(C(=O)C3CC(=O)N(c4ccccc4)C3)CC2)Oc2ccccc21` (stereo not drawn) it was -77.4%; in that of `O=C(Nc1ccc2c(c1)CCC2)Nc1ccc(F)cc1F`, 15.5%; in that of `COc1cccc(Oc2ccc(S(=O)(=O)N3CCCC3)cc2[N+](=O)[O-])c1`, -57.1%.
In the case of `Cc1cc(-c2ccc(C)c(S(=O)(=O)NCc3cccc(Br)c3)c2)on1` it was -22.2%.
Consider `CC(=O)Nc1ccc(OCC(O)CN2C(C)CCCC2C)cc1.Cl` (stereo not drawn), for which the “hERG current change (%, negative = inhibition) at 10uM” value was 19.1%.
With `Cn1cc(CN2CCN(CCc3ccccc3)C(CCO)C2)cn1` (stereo not drawn) the figure was 4.52%; with `CC(/C=N/NC(=O)c1ccccc1F)=C\c1ccccc1`, 12.7%.
As to `C=CCNCCOCCOc1ccc(Cl)cc1C(C)(C)C.O=C(O)C(=O)O`, the “hERG current change (%, negative = inhibition) at 10uM” value is 11.2%.
With `Nc1c(C(=O)NC2CCCC2)c2nc3ccccc3nc2n1N` the figure was 25.1%; with `CCN(CC)S(=O)(=O)c1cc(NC(=O)Cn2cnc3ccccc3c2=O)ccc1C`, -54.8%.
Regarding `Cc1ccc(S(=O)(=O)N2CCN(c3ccc(N4CCOCC4)nn3)CC2)cc1[N+](=O)[O-]`, the “hERG current change (%, negative = inhibition) at 10uM” value turned out to be -4.74%.
With `Cc1cc(C(=O)NNc2cc(Cl)ccc2Cl)no1`, the “hERG current change (%, negative = inhibition) at 10uM” value amounted to 6.55%.
As for `O=C1CCC(C(=O)OCC(=O)c2c[nH]c3ccccc23)=NN1`, the “hERG current change (%, negative = inhibition) at 10uM” value came to 1.19%.
In the case of `Cc1ccc(C(NC(=O)c2cccc(S(=O)(=O)N3CCN(C)CC3)c2)c2ccccc2)cc1` (stereo not drawn) it was -61.8%; in that of `CCOc1ccc(Oc2ccc(Cl)cc2N)cc1.Cl`, 2.9%.
Turning to `Cc1ccc(C(=O)NC2CCN(Cc3ccccc3)CC2)cc1S(=O)(=O)N1CCOCC1`, the “hERG current change (%, negative = inhibition) at 10uM” value amounted to -30.2%.
With `CCc1ccc2ncc(C(=O)c3ccccc3)c(N3CCOCC3)c2c1`, the “hERG current change (%, negative = inhibition) at 10uM” value was -45.7%.
With `CCC[N+]12CCC(CC1)C(C(O)(c1ccccc1)c1ccccc1)C2.[Br-]` (stereo not drawn) the figure was -0.95%.
As to `Cc1c(Cl)c([N+](=O)[O-])nn1CCCC(=O)Nc1c(Cl)cccc1Cl`, the “hERG current change (%, negative = inhibition) at 10uM” value is -8.29%.
On to `CCN1CCN(c2cc(C)c3cc(NC(=O)c4ccc(Br)o4)ccc3n2)CC1`, for which the “hERG current change (%, negative = inhibition) at 10uM” value is recorded as -56%.
For `CCSCCOC(=O)C1=C(C)N(C)C(=O)NC1c1ccc2c(c1)OCO2` (stereo not drawn), the “hERG current change (%, negative = inhibition) at 10uM” value is listed as 5.29%.
With `S=c1[nH]nc(-c2ccc3ccccc3n2)o1`, the “hERG current change (%, negative = inhibition) at 10uM” value is 17.2%.
With `O=C(CCSc1ccc(F)cc1)Nc1ccc(-n2cnnn2)cc1`, the “hERG current change (%, negative = inhibition) at 10uM” value is recorded as -26.4%.
`CCOC(=O)C1CCN(c2nc(-c3ccc(Br)cc3)nc3ccccc23)CC1`: the “hERG current change (%, negative = inhibition) at 10uM” value is -1.89%.
In the case of `CC(=O)c1ccc(N(C(=O)CNC(=O)c2ccco2)C(C(=O)NC2CCCC2)c2ccncc2)cc1` (stereo not drawn) it was 20.3%.
On to `CC(=O)c1ccc(NS(=O)(=O)Cc2ccccc2)cc1`, for which the “hERG current change (%, negative = inhibition) at 10uM” value is 3.41%.
With `COC(=O)c1ccc(NC(=O)C2CCCN(S(=O)(=O)c3cnc[nH]3)C2)cc1` (stereo not drawn) the figure was 3.35%; with `COc1ccc(OC)c(C2NC(=O)NC(C)=C2C(=O)Nc2ccc(C)cc2)c1` (stereo not drawn), 5.98%.
For `CCOC(=O)c1sc2nc(C)nc(NCc3ccc(Cl)cc3)c2c1C`, the “hERG current change (%, negative = inhibition) at 10uM” value is on record as -80.6%.
In the case of `CCOc1cccc2sc(N(CCN(C)C)C(=O)/C=C/c3cccs3)nc12.Cl` it was -40.7%; in that of `OCCCc1nc2n(n1)C(c1ccccc1Cl)C=C(c1cccs1)N2` (stereo not drawn), -5.71%; in that of `Cc1ccc(C)c(OCc2cc(C(=O)N3C[C@@H](C)O[C@@H](C)C3)no2)c1`, 4.95%.
On to `NS(=O)(=O)c1ccc(NC(=O)c2ccc3c(c2)OCO3)cc1`, for which the “hERG current change (%, negative = inhibition) at 10uM” value came out at 11.3%.
In the case of `O=C(Cn1nc(Cc2ccncc2)c2ccccc2c1=O)N1CCN(C(=O)c2ccco2)CC1` it was -26.7%; in that of `Cc1ccnc(NC(c2cccnc2)c2ccc3cccnc3c2O)c1` (stereo not drawn), -22.5%; in that of `CCOC(=O)c1cnc(-n2nc(C)cc2C)nc1Oc1ccc(C#N)cc1`, 21.3%.
With `Cc1ccc(-c2nnc(N)o2)cc1` the figure was 9.43%; with `CN(C)c1ccc(NC(=S)c2ccc3ccccc3n2)cc1`, 12.2%; with `Cc1ccc(CC(=O)NCCC(=O)O)cc1`, 16.9%.
In the case of `CS(=O)(=O)Nc1ccc(C(=O)NCCc2ccccc2)cc1` it was -69.6%; in that of `COc1ccc(CN2CCC(CO)(CCOc3ccccc3)CC2)cc1C`, -81.8%.

(Values after publication PMC4336329 (PLoS ONE, 2015).)
